Laboratory results published in the supplement of paper PMC11732987, “Enantioselective OTUD7B fragment discovery through chemoproteomics screening and high-throughput optimisation” (Communications Chemistry, 2025).

Assays:
Assay in all cases: log2 ratio of Biotin-Ahx-Ub-VS probe labelling (fragment/DMSO); higher = less target engagement (more negative = stronger competition), active = hit call of the paper (q ≤ 0.05, log2 ratio ≤ -1)
Details in all cases: compound concentration: 200 uM; treatment time: 3 h
USP19 = target: T1, USP19 (UniProt O94966)
T1 sequence (whole entry): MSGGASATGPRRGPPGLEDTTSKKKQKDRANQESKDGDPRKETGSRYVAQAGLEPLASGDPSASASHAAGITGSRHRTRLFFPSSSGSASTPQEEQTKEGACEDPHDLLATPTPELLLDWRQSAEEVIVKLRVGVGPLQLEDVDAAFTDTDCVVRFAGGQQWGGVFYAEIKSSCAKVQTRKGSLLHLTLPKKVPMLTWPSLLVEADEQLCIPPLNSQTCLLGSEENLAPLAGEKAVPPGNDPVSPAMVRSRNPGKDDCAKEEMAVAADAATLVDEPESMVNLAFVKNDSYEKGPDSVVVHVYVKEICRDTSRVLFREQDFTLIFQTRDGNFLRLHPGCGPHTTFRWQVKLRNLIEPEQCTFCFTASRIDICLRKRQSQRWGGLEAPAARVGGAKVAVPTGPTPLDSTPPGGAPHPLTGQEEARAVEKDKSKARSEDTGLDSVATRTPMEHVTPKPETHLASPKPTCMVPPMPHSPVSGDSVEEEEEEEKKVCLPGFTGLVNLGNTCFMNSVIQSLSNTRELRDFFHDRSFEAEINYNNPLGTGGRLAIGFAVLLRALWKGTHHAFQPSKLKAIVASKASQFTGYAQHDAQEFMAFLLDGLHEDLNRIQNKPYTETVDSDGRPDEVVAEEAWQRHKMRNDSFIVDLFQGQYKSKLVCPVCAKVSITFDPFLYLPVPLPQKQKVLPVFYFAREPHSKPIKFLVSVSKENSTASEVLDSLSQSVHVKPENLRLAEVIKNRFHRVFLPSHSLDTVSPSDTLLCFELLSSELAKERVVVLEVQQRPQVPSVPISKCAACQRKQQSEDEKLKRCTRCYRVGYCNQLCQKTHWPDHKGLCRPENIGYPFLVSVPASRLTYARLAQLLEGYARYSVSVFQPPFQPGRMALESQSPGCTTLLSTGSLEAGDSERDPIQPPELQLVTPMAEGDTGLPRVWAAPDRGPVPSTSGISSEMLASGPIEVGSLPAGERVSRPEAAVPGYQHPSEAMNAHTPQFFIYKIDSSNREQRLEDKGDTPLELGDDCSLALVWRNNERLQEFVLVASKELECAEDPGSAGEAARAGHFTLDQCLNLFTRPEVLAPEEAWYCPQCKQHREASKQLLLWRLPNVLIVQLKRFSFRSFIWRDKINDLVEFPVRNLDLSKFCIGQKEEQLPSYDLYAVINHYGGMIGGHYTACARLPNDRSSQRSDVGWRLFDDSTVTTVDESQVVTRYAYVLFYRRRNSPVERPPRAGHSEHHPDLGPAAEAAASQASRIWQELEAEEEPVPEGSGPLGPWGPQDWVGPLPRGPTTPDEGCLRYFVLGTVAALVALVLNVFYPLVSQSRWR
In short: (§1)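 Using Biotin-Ahx-Ub-VS at 0.5 µM final for 1 h, DUBs were labelled in HEK293T lysate (495 µg per sample) that had first been treated in triplicate with fragment at 200 µM or vehicle for 3 h. NeutrAvidin enrichment, LysC and trypsin digestion and diaPASEF LC-MS/MS followed. Spectronaut label-free quantities were global-median-normalised. Values are average log2 fragment/vehicle ratios by unpaired t-test, using proteins with ≥2 unique peptides.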

USP22 = target: T2, USP22 (UniProt Q9UPT9)
T2 sequence (whole entry): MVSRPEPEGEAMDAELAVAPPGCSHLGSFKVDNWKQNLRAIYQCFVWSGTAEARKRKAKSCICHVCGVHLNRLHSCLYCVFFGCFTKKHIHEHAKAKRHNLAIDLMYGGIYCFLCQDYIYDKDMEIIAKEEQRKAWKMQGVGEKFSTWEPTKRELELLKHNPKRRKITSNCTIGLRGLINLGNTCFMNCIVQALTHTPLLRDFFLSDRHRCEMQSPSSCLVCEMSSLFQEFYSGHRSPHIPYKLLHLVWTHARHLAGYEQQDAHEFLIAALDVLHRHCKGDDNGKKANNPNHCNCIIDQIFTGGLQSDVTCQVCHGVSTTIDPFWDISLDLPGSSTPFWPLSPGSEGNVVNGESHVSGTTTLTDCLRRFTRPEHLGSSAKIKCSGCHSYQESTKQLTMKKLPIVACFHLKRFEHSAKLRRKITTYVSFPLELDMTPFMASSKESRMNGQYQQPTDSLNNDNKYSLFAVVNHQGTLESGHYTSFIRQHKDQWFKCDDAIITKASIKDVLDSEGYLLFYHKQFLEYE
In short: as §1

USP24 = USP24 (UniProt Q9UPU5)
In short: as §1

USP25 = target: T3, USP25 (UniProt Q9UHP3)
T3 sequence (whole entry): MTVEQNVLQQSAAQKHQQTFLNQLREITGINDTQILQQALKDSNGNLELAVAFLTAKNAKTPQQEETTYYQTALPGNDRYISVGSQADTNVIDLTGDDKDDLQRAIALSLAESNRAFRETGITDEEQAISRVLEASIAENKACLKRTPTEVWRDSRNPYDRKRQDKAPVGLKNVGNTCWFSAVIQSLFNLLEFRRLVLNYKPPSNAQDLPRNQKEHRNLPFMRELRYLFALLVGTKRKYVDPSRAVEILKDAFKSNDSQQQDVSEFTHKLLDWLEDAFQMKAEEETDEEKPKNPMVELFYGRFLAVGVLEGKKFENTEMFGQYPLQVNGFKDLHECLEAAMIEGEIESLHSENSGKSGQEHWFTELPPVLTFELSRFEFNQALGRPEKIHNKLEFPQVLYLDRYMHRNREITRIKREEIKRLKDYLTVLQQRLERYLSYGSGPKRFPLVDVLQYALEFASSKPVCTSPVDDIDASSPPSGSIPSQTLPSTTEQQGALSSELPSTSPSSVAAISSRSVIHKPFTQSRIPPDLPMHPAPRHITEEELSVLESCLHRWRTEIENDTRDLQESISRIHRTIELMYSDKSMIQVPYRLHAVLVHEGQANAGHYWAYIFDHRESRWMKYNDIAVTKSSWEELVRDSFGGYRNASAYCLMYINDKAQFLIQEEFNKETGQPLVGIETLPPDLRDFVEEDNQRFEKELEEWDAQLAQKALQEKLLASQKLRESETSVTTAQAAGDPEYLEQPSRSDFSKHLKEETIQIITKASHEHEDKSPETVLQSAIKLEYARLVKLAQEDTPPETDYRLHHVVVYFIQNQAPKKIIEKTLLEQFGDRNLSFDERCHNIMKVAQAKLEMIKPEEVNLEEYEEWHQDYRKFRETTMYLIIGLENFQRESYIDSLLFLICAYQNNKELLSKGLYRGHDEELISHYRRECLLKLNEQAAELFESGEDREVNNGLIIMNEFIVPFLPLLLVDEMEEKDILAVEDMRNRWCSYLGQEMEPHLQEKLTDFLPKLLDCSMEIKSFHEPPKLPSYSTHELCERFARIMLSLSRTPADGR
In short: as §1

USP28 = target: T4, USP28 (UniProt Q96RU2)
T4 sequence (whole entry): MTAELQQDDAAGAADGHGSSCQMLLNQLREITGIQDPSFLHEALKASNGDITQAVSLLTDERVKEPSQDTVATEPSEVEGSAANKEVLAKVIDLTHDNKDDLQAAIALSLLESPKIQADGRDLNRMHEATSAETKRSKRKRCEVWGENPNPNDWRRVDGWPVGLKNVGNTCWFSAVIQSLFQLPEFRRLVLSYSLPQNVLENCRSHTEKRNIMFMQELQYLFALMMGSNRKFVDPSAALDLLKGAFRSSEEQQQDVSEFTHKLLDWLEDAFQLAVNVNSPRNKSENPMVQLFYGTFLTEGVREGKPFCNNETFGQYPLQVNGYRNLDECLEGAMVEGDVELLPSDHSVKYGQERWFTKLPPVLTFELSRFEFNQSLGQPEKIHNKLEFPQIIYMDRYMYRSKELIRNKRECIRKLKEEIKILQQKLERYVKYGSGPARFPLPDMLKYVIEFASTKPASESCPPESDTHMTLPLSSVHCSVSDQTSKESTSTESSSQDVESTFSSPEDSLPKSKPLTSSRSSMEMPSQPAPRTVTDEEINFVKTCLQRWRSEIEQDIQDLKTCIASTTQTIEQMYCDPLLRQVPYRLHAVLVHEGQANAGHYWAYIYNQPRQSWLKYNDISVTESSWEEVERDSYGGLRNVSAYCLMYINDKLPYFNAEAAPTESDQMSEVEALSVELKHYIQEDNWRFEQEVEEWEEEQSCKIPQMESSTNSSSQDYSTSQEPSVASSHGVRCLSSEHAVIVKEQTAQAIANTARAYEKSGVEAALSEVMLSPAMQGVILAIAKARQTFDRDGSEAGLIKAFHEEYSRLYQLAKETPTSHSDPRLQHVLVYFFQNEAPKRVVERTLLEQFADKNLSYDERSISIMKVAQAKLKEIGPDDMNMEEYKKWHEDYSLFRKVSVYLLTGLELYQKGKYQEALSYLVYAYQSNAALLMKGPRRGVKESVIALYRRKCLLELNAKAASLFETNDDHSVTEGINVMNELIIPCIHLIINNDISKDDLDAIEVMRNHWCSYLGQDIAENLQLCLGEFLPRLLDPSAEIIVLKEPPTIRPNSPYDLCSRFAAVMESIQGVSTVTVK
In short: as §1

Measured: log2 ratio of Biotin-Ahx-Ub-VS probe labelling

Chain of USP24 (Q9UPU5 whole entry): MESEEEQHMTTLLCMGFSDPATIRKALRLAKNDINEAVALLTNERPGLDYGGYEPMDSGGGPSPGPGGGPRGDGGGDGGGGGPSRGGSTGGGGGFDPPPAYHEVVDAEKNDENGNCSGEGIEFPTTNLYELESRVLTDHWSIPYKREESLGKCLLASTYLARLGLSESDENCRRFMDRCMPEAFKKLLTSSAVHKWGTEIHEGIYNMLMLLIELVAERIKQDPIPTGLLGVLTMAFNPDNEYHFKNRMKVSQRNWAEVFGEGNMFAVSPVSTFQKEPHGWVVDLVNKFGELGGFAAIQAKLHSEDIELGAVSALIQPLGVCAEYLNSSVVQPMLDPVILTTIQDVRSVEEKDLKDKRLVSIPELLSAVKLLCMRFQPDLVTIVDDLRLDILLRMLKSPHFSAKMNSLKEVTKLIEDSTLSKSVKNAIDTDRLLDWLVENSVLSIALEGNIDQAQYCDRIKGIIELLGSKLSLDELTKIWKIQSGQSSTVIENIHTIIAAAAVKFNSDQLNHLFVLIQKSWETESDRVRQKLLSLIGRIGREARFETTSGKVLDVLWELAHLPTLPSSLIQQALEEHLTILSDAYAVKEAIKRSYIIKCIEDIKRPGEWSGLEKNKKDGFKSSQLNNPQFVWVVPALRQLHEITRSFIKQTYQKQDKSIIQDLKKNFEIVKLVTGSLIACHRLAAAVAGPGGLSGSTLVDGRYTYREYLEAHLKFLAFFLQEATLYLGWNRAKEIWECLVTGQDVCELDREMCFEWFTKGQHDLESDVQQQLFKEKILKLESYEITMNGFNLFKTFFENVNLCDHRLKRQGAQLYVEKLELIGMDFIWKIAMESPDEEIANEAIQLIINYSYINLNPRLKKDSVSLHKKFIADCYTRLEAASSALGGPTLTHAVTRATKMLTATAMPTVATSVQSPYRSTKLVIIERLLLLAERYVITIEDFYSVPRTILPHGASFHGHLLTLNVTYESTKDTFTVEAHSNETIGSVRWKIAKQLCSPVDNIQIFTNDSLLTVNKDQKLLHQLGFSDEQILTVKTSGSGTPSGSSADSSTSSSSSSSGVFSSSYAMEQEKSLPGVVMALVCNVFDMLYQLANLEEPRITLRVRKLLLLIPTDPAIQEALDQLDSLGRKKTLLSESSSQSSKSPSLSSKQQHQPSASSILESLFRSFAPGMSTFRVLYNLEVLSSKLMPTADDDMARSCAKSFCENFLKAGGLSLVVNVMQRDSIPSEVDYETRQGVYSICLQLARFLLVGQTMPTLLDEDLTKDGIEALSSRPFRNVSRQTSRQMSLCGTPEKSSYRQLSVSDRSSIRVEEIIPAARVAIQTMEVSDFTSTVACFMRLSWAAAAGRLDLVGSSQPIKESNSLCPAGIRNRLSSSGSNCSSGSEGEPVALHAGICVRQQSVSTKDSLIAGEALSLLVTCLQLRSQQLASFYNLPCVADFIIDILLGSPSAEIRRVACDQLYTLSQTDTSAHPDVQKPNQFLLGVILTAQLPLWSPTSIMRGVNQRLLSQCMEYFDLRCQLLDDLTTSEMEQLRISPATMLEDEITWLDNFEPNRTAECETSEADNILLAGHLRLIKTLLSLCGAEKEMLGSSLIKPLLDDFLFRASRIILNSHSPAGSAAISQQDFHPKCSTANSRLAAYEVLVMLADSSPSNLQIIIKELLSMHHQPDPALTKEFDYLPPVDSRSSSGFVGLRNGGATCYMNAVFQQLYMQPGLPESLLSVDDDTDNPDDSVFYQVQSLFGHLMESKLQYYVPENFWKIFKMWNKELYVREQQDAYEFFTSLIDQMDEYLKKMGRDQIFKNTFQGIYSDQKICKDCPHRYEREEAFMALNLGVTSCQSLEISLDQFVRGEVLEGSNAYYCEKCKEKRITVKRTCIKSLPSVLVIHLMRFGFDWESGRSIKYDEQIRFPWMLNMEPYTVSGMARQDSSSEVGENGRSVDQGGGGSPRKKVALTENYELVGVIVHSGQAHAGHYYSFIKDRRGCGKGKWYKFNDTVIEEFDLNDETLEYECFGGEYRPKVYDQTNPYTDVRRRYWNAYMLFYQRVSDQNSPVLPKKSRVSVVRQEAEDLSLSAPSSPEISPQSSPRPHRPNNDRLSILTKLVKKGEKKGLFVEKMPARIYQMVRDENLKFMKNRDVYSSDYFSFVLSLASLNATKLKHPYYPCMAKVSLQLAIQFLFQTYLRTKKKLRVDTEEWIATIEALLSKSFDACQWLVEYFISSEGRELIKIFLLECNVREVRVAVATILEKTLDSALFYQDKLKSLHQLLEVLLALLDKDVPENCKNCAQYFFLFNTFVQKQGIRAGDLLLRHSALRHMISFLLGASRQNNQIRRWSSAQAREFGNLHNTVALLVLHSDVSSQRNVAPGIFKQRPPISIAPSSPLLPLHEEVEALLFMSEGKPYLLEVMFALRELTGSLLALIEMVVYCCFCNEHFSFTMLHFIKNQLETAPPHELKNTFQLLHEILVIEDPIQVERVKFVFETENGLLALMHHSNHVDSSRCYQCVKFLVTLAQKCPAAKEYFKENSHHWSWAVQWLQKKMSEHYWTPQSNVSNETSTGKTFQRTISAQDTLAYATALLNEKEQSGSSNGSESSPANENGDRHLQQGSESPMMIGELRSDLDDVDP

CC1(NC(=O)CCl)CCS(=O)(=O)C1 (stereo not given)
inactive: USP19 -0.59 | USP22 -0.238 | USP24 -0.659 | USP25 -0.695 | USP28 -0.835
